From PubChem BioAssay (Tox21)
Records with an inconclusive call do not appear. More than one record can exist for a structure, and the calls need not agree. Active and inactive are the calls of the source. Calls come from the whole dose curve.

Tests used:
[1] = molecular target: Acetylcholinesterase (Homo sapiens) (UniProt P22303); assay: Acetylcholinesterase (AChE) small molecule antagonists: colormetric cell-based qHTS assay (AID 1347395); note: nearly all actives have a fitted effect of over 30% in size; note: potency is the fitted concentration of half-maximal effect
Sequence of Acetylcholinesterase (Homo sapiens) (P22303 whole entry, looked up): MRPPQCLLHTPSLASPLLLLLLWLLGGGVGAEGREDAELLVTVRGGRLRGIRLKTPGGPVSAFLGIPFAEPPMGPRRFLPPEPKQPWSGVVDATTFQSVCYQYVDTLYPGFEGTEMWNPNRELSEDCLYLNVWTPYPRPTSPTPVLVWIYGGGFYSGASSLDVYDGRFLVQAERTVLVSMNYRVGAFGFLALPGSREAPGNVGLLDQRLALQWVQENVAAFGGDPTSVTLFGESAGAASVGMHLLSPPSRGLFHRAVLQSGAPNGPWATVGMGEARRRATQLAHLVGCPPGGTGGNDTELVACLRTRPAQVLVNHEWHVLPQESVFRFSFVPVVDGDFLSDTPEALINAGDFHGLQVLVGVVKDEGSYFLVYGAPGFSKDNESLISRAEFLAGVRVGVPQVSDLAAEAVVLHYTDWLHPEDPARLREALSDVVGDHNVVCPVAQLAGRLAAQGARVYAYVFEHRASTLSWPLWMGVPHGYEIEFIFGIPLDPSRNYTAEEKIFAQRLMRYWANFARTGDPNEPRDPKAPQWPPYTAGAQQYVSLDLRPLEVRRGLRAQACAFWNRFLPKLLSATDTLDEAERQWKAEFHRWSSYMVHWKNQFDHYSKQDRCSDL
Method in brief: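 SH-SY5Y cells; cpd 30 min 37 C; + DTNB/acetylthiocholine, 90 min 37 C; colorimetric thiocholine read; qHTS.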

[2] = molecular target: Acetylcholinesterase (Homo sapiens) (UniProt P22303); assay: Acetylcholinesterase (AChE) small molecule antagonists: enzyme-based qHTS assay (AID 1347397); conditions: Potency: AChE enzyme activity inhibition; outcome: AChE enzyme activity inhibition; note: nearly all actives have a fitted effect of over 55% in size
Method in brief: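 Absorbance-based detection of thiocholine with DTNB served as the read-out. Recombinant human AChE was exposed to compound for 30 min at RT before a 10 min RT incubation with acetylthiocholine.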

[3] = molecular target: Acetylcholinesterase (Homo sapiens) (UniProt P22303); assay: Acetylcholinesterase (AChE) small molecule antagonists: fluorescence cell-based qHTS assay (AID 1347398); conditions: Potency: AChE activity; outcome: AChE activity; note: nearly all actives have a fitted effect of over 50% in size
Method in brief: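 Fluorimetric cell-based assay: intact SH-SY5Y cells, 30 min compound preincubation at 37 C, acetylthiocholine substrate with thiol probe Thiolite Green, 40 min RT development, fluorescence 490/520 nm.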

[4] = molecular target: Acetylcholinesterase (Homo sapiens) (UniProt P22303); assay: Acetylcholinesterase (AChE) small molecule antagonists: enzyme-based qHTS assay with human liver microsomes (AID 1347399); conditions: Potency: qHTS inhibition; outcome: qHTS inhibition; note: nearly all actives have a fitted effect of over 60% in size
Method in brief: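 Recombinant human AChE (50 mU/mL in the enzyme mix) and human liver microsomes (0.25 mg/mL final) were preincubated with compound and NADPH (0.25 mg/mL final) for 30 min at 37 C. Acetylthiocholine/DTNB was then added; thiocholine was read colorimetrically after 10 min at room temperature.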
% is set by controls: 0 for no effect and ±100 for the full control effect.

O=S(=O)(O)c1ccc(Cl)cc1
inactive: Potency [1] | Potency [2] | Potency [3] | Potency [4]

O=C(Oc1ccccc1)c1ccccc1O
inactive: Potency [1] | Potency [2] | Potency [3] | Potency [4]

Cc1ncc(CO)c(CN)c1O
inactive: Potency [1] | Potency [2] | Potency [3] | Potency [4]

C[C@@H]1C[C@H]2[C@@H]3CCC4=CC(=O)C=C[C@]4(C)[C@@]3(F)[C@@H](O)C[C@]2(C)[C@@]1(O)C(=O)COP(=O)(O)O
inactive: Potency [1] | Potency [2] | Potency [3] | Potency [4]

c1ccsc1
inactive: Potency [1] | Potency [2] | Potency [3] | Potency [4]

O=C(O)CN(CCN(CC(=O)O)CC(=O)O)CCN(CC(=O)O)CC(=O)O
inactive: activity, negative = inhibition [1] 0.969% [at 23.6 µM] | activity change, negative = inhibition [2] 0.748% [at 23.6 µM] | activity change, negative = inhibition [3] 7.05% [at 23.8 µM] | activity change, negative = inhibition [4] 0% [at 23.6 µM]

COc1ccc(S(=O)(=O)N2C(=O)[C@@](c3ccccc3OC)(N3C[C@H](O)C[C@H]3C(=O)N(C)C)c3cc(Cl)ccc32)c(OC)c1
inactive: Potency [1] | Potency [2] | Potency [3] | Potency [4]

OC1C(O)C(O)C(O)C(O)C1O (stereo not given)
inactive: Potency [1] | Potency [2] | Potency [3] | Potency [4]

C/C=C/C(=O)O
inactive: Potency [1] | Potency [2] | Potency [3] | Potency [4]

Nc1ccc(Nc2ccccc2)cc1
inactive: Potency [1] | Potency [2] | Potency [3] | Potency [4]

NC(N)=O
inactive: Potency [1] | Potency [2] | Potency [3] | Potency [4]

CC(C)c1ccc(O)c(C(C)C)c1
inactive: Potency [1] | Potency [2] | Potency [3] | Potency [4]

C=CCCCCCCCCO
inactive: Potency [1] | Potency [2] | Potency [3] | Potency [4]

COc1cc(C(=O)N2CCOCC2)cc(OC)c1OC
inactive: Potency [1] | Potency [2] | Potency [3] | Potency [4]

O=C(O)c1cc(C(=O)O)cc(C(=O)O)c1
inactive: Potency [1] | Potency [2] | Potency [3] | Potency [4]

CCCCC(CC)COC(=O)COc1ccc(Cl)cc1C (stereo not given)
inactive: Potency [1] | Potency [2] | Potency [3] | Potency [4]

COc1ccc(C#N)cc1
inactive: Potency [1] | Potency [2] | Potency [3] | Potency [4]

COc1ccccc1NC(=O)CC(C)=O
inactive: Potency [1] | Potency [2] | Potency [3] | Potency [4]

CCCCCCCCCCCCCOC(=O)CCSCCC(=O)OCCCCCCCCCCCCC
inactive: activity, negative = inhibition [1] 3.05% [at 23.6 µM] | activity change, negative = inhibition [2] 1.34% [at 23.6 µM] | activity change, negative = inhibition [3] -0.492% [at 23.8 µM] | activity change, negative = inhibition [4] 0.346% [at 23.6 µM]

O=C(OCCOCCOCCOC(=O)c1ccccc1)c1ccccc1
inactive: Potency [1] | Potency [2] | Potency [3] | Potency [4]

Cc1cc(CC(=O)O)n(C)c1C(=O)c1ccc(Cl)cc1
inactive: Potency [1] | Potency [2] | Potency [3] | Potency [4]

Nc1c(CC(=O)O)cccc1C(=O)c1ccc(Br)cc1
inactive: Potency [1] | Potency [2] | Potency [3] | Potency [4]

O=C(O)c1cc(=O)[nH]c(=O)[nH]1
inactive: Potency [1] | Potency [2] | Potency [3] | Potency [4]

O=C(O)c1ccc2c(c1)C(=O)OC2=O
inactive: Potency [1] | Potency [2] | Potency [3] | Potency [4]

O=C(/C=C/c1ccc([N+](=O)[O-])cc1)c1ccccc1
inactive: Potency [1] | Potency [2] | Potency [3] | Potency [4]

Cc1c(O)cccc1O
inactive: Potency [1] | Potency [2] | Potency [3] | Potency [4]

CC(C)CC(C)(N)C#N (stereo not given)
inactive: Potency [1] | Potency [2] | Potency [3] | Potency [4]

CC(C)C(=O)c1ccccc1
inactive: Potency [1] | Potency [2] | Potency [3] | Potency [4]

CCN1CN(CC)CN(CC)C1
inactive: Potency [1] | Potency [2] | Potency [3] | Potency [4]

O=C1CC(c2ccc(Cl)cc2)CC(=O)N1
inactive: Potency [1] | Potency [2] | Potency [3] | Potency [4]

COc1ccc([N+](=O)[O-])cc1N
inactive: Potency [1] | Potency [2] | Potency [3] | Potency [4]

CCCCCCCCCCCC(=O)Cl
inactive: Potency [1] | Potency [2] | Potency [3] | Potency [4]

OCCOCC#CCOCCO
inactive: Potency [1] | Potency [2] | Potency [3] | Potency [4]

COc1cc2c(cc1OC)CN(C(=O)[C@H](C)N[C@@H](CCc1ccccc1)C(=O)O)[C@H](C(=O)O)C2
inactive: Potency [1] | Potency [2] | Potency [3] | Potency [4]

CCNc1cccc(C)c1
inactive: Potency [1] | Potency [2] | Potency [3] | Potency [4]

Brc1nc2ccccc2s1
inactive: Potency [1] | Potency [2] | Potency [3] | Potency [4]

CCCCC(CC)CCC(CC(C)C)OS(=O)(=O)O (stereo not given)
inactive: Potency [1] | Potency [2] | Potency [3] | Potency [4]

CC(CO)c1ccccc1 (stereo not given)
inactive: Potency [1] | Potency [2] | Potency [3] | Potency [4]

Nc1ccn([C@H]2CC[C@@H](CO)O2)c(=O)n1
inactive: Potency [1] | Potency [2] | Potency [3] | Potency [4]

O=C(O)CN(CCOCCOCCN(CC(=O)O)CC(=O)O)CC(=O)O
inactive: activity, negative = inhibition [1] -1.41% [at 0.435 µM] | activity change, negative = inhibition [2] -0.554% [at 0.435 µM] | activity change, negative = inhibition [3] 2.07% [at 0.439 µM] | activity change, negative = inhibition [4] -0.252% [at 0.435 µM]

COc1ccc(CCO)cc1
inactive: Potency [1] | Potency [2] | Potency [3] | Potency [4]

CC1=CC[C@@H](C(C)(C)O)CC1
inactive: Potency [1] | Potency [2] | Potency [3] | Potency [4]

O=C=NCC1CCCC(CN=C=O)C1 (stereo not given)
inactive: Potency [1] | Potency [2] | Potency [3] | Potency [4]

CC1(C)[C@H]2CC[C@]1(C)[C@H](O)C2
inactive: Potency [1] | Potency [2] | Potency [3] | Potency [4]

CC(C)CC(C)CC(C)CC(C)COC(=O)c1ccccc1C(=O)OCC(C)CC(C)CC(C)CC(C)C (stereo not given)
inactive: Potency [1] | Potency [2] | Potency [3] | Potency [4]

COc1cc(NC(=O)CC(C)=O)c(OC)cc1Cl
inactive: Potency [1] | Potency [2] | Potency [3] | Potency [4]

CCN(CC)S(=O)(=O)c1ccc(C(=O)O)cc1
inactive: Potency [1] | Potency [2] | Potency [3] | Potency [4]

O=C(O)O
inactive: activity, negative = inhibition [1] -0.194% [at 10.5 µM] | activity change, negative = inhibition [2] 0.136% [at 10.5 µM] | activity change, negative = inhibition [3] 2.47% [at 10.5 µM] | activity change, negative = inhibition [4] -6.48% [at 10.5 µM]

Cc1cc(N)n(-c2ccccc2)n1
inactive: Potency [1] | Potency [2] | Potency [3] | Potency [4]

[O-]/[N+](=N\O)c1ccccc1
inactive: Potency [1] | Potency [2] | Potency [3] | Potency [4]

OC[C@@H](O)[C@@H](O)[C@H](O)[C@@H](O)CO
inactive: Potency [1] | Potency [2] | Potency [3] | Potency [4]

CC(C)C(=O)C(C)C
inactive: Potency [1] | Potency [2] | Potency [3] | Potency [4]

C[C@]12CC[C@@H]3c4ccc(O)cc4CC[C@H]3[C@@H]1CC[C@@H]2OC(=O)CCC1CCCC1
inactive: Potency [1] | Potency [2] | Potency [3] | Potency [4]

N[C@@H](Cc1cc(I)c(Oc2cc(I)c(O)c(I)c2)c(I)c1)C(=O)O
inactive: Potency [1] | Potency [2] | Potency [3] | Potency [4]

CNC1(C)C2CCC(C2)C1(C)C (stereo not given)
inactive: Potency [1] | Potency [2] | Potency [3] | Potency [4]

CCC(C)n1ncn(-c2ccc(N3CCN(c4ccc(OC[C@H]5CO[C@](Cn6cncn6)(c6ccc(Cl)cc6Cl)O5)cc4)CC3)cc2)c1=O (stereo not given in full)
inactive: Potency [1] | Potency [2] | Potency [3] | Potency [4]

C=CC(=O)OCCC(=O)O
82.3 µM (active) and inactive: Potency [1]
inactive: Potency [2] | Potency [3] | Potency [4]

CN(C)CCC(c1ccccc1)c1ccccn1 (stereo not given)
inactive: Potency [1] | Potency [2] | Potency [3] | Potency [4]

C=CCCCCCCCC
inactive: Potency [1] | Potency [2] | Potency [3] | Potency [4]

CCSC(=O)N(CC)CC
inactive: Potency [1] | Potency [2] | Potency [3] | Potency [4]
